In assay [1] the target is Nuclear receptor subfamily 1 group I member 2 (Homo sapiens) (UniProt O75469). In words: NVS_NR_hPXR: NovaScreen (NVS) Nuclear Receptor Binding Assay for human Pregnane X Receptor (PXR) (AID 2283365).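 Also: a drop in FRET signal versus DMSO baseline means the compound binds.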 An outline of the steps:
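Cell-free binding assay with extracted human PXR protein, read by TR-FRET 2 h after dosing; loss of signal relative to DMSO baseline indicates binding. Primary screen at 25 uM in duplicate, actives retested in concentration series.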

For assay [2], the target named is rat Androgen Receptor (AR), Ar (gene 24208) (UniProt P15207). In words: NVS_NR_rAR: NovaScreen (NVS) Nuclear Receptor Binding Assay for rat Androgen Receptor (AR) (AID 2283366). An outline of the steps: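 Actives from a duplicate single-concentration (25 uM) primary run went on to concentration series. Displacement of radioligand was counted by filtration and scintillation, 18 h post-dose, using prostate extracts from testosterone-pretreated rats, with DMSO as baseline.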

For assay [3], the target named is guinea pig Sigma Receptor, Non-selective Binding, SIGMAR1 (gene 100135589) (UniProt Q60492). In words: NVS_OR_gSIGMA_NonSelective: NovaScreen (NVS) Nuclear Receptor Binding Assay for guinea pig Sigma Receptor, Non-selective Binding (AID 2283367). As to the method: NVS_OR_gSIGMA_NonSelective is a biochemical, single-readout assay that uses extracted gene-proteins from Guinea pig brain membranes in a tissue-based cell-free assay. Measurements were taken 1 hour after chemical dosing in a 48-well plate.NVS_OR_gSIGMA_NonSelective is one of one assay component(s) measured or calculated from the NVS_OR_gSIGMA_NonSelective assay. It is designed to make measurements of radioligand binding, a form of binding reporter, as detected with scintillation counting signals by Filter-based radiodetection technology.Data from the assay component NVS_OR_gSIGMA_NonSelective was analyzed into 1 assay endpoint. This assay endpoint, NVS_OR_gSIGMA_NonSelective, was analyzed in the positive analysis fitting direction relative to DMSO as the negative control and baseline of activity. Using a type of binding reporter, loss-of-signal activity can be used to understand changes in the binding as they relate to the gene Sigmar1. Furthermore, this assay endpoint can be referred to as a primary readout, because the performed assay has only produced 1 assay endpoint. To generalize the intended target to other relatable targets, this assay endpoint is annotated to the misc protein intended target family, where the subfamily is chaperone.
Binding assays used specific radioligands (tritiated, iodinated) with non-radioactive competitive displacement ligands in agonist or antagonist protocols (as indicated) and various reference compounds and inhibitors to titrate specific binding to receptors and transporters. Most enzyme assays (CYPs, kinases, phosphatases, proteases, HDACs) used recombinant protein and specific substrates (fluorescence mostly, some colorimetric and radioactive) and inhibitors, followed by a biochemical separation of substrate and product. All assays for the biochemical HTS were initially run in duplicate at a single concentration (10 uM for CYP450 assays and 25 uM for all others). […] Each assay was run with positive and negative controls, and concurrent controls on every plate. The follow-up (secondary) screen tested active chemical-pairs in concentration series, as well as a few additional assays not tested in the primary screen, some selected negative inactives, and several cases re-run in the concentration series for confirmatory purposes.

Assay [4] concerns the target Peroxisome proliferator-activated receptor gamma (Homo sapiens) (UniProt P37231). As to the kind of experiment: NVS_NR_hPPARg: NovaScreen (NVS) Nuclear Receptor Binding Assay for human Peroxisome Proliferator-activated Receptor gamma (PPARg) (AID 2283370). An outline of the steps:
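Cell-free binding to extracted PPARg protein, read by fluorescence polarization 2 h after dosing; loss of signal relative to DMSO baseline marks displacement. Primary screen in duplicate at 25 uM, actives retested in concentration series.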

In assay [5] the test system is rat Norepinephrine Transporter (NET), gene 83511. In words: NVS_TR_rNET: NovaScreen (NVS) Transporter Assay for rat Norepinephrine Transporter (NET) (AID 2283373). The method in brief:
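Competitive radioligand displacement at the rat NET using forebrain membrane preparations, 1 h incubation, filter-based scintillation readout. Primary testing in duplicate at a single 25 uM concentration; confirmed actives retested across concentrations.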

Assay [6] has as its target Glucocorticoid receptor (Homo sapiens) (UniProt P04150). In words: NVS_NR_hGR: NovaScreen (NVS) Nuclear Receptor Binding Assay for human Glucocorticoid Receptor (GR) (AID 2283363). The method in brief: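 Single-readout cell-free binding: radioligand plus extracted receptor, 16-hour dosing, filter radiodetection; 25 uM duplicate primary, concentration series secondary.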

Assay [7] addresses human Adenosine Transporter (Adot), SLC29A1 (gene 2030) (UniProt Q99808). In words: NVS_TR_hAdoT: NovaScreen (NVS) Transporter Assay for human Adenosine Transporter (Adot) (AID 2283368). As to the method: NVS_TR_hAdoT is a biochemical, single-readout assay that uses extracted gene-proteins from U937 in a cell-free assay. Measurements were taken 1 hour after chemical dosing in a 96-well plate.NVS_TR_hAdoT is one of one assay component(s) measured or calculated from the NVS_TR_hAdoT assay. It is designed to make measurements of radioligand binding, a form of binding reporter, as detected with scintillation counting signals by Filter-based radiodetection technology.Data from the assay component NVS_TR_hAdoT was analyzed into 1 assay endpoint. This assay endpoint, NVS_TR_hAdoT, was analyzed in the positive analysis fitting direction relative to DMSO as the negative control and baseline of activity. Using a type of binding reporter, loss-of-signal activity can be used to understand changes in the binding as they relate to the gene SLC29A1. Furthermore, this assay endpoint can be referred to as a primary readout, because the performed assay has only produced 1 assay endpoint. To generalize the intended target to other relatable targets, this assay endpoint is annotated to the transporter intended target family, where the subfamily is nucleoside transporter.
Binding assays used specific radioligands (tritiated, iodinated) with non-radioactive competitive displacement ligands in agonist or antagonist protocols (as indicated) and various reference compounds and inhibitors to titrate specific binding to receptors and transporters. Most enzyme assays (CYPs, kinases, phosphatases, proteases, HDACs) used recombinant protein and specific substrates (fluorescence mostly, some colorimetric and radioactive) and inhibitors, followed by a biochemical separation of substrate and product. All assays for the biochemical HTS were initially run in duplicate at a single concentration (10 uM for CYP450 assays and 25 uM for all others). Assay-chemical combinations meeting a pre-defined threshold (e.g., 30% inhibition and other criteria defined below) were then run in singleton concentration-response format with maximum concentration of 20 uM for CYPs and 50 uM for all others. Each assay was run with positive and negative controls, and concurrent controls on every plate. The follow-up (secondary) screen tested active chemical-pairs in concentration series, as well as a few additional assays not tested in the primary screen, some selected negative inactives, and several cases re-run in the concentration series for confirmatory purposes.

In assay [8] the target is Retinoic acid receptor alpha (Homo sapiens) (UniProt P10276). In words: NVS_NR_hRARa_Agonist: NovaScreen (NVS) Nuclear Receptor Binding Assay for human Retinoic Acid Alpha Receptor Agonism (RAR) (AID 2283361). An outline of the steps: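 Compounds screened at 25 uM, duplicate, then in concentration series if active. Detection: TR-FRET gain of signal versus DMSO after 2 h with cell-free extracted RARα.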

Assay [9] concerns the target human Thyroid Receptor Alpha (TRa), THRA (gene 7067) (UniProt P10827). In words: NVS_NR_hTRa_Antagonist: NovaScreen (NVS) Nuclear Receptor Binding Assay for human Thyroid Receptor Alpha Antagonism (TRa) (AID 2283362). An outline of the steps: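 Cell-free binding assay on extracted receptor protein, read 1 h after chemical dosing by AlphaLISA chemiluminescence; loss of signal relative to DMSO baseline marks antagonism. Primary screen ran in duplicate at 25 uM, with concentration series for actives.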

This is an account of results in PubChem BioAssay (EPA / NIEHS).

Molecules are shown by their SMILES. Several values for one entry are separate records, joined by “and”; a condition that tells them apart may be missing. Identical values can stand only once. Inconclusive results are not listed. More than one record can exist for a structure, and the calls need not agree. Activity calls are given as the source filed them. The calls were made as follows: active = hit-call score of the fitted dose curve at least 0.9, where 1 is the maximum; inconclusive = response in the unintended direction; inactive = score below 0.9.

Chain of Nuclear receptor subfamily 1 group I member 2 (Homo sapiens) (O75469 whole entry, looked up): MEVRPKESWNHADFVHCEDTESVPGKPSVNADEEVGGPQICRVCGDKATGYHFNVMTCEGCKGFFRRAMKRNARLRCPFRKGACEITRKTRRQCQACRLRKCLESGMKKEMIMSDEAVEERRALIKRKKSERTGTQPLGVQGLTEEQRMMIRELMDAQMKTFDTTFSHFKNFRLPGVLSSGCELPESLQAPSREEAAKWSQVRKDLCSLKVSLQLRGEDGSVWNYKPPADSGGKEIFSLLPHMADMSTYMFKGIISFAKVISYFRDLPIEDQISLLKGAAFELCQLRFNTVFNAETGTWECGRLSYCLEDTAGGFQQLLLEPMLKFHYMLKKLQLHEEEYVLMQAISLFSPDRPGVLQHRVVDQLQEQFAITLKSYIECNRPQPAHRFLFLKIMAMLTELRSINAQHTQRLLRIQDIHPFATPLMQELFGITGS
Chain of guinea pig Sigma Receptor, Non-selective Binding, SIGMAR1 (gene 100135589) (Q60492 whole entry, looked up): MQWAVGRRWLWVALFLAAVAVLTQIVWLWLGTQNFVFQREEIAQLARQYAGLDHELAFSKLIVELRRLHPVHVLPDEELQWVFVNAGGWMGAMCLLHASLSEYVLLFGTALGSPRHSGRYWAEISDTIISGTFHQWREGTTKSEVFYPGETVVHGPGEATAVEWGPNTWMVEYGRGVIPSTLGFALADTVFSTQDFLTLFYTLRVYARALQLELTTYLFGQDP
Chain of Glucocorticoid receptor (Homo sapiens) (P04150 whole entry, looked up): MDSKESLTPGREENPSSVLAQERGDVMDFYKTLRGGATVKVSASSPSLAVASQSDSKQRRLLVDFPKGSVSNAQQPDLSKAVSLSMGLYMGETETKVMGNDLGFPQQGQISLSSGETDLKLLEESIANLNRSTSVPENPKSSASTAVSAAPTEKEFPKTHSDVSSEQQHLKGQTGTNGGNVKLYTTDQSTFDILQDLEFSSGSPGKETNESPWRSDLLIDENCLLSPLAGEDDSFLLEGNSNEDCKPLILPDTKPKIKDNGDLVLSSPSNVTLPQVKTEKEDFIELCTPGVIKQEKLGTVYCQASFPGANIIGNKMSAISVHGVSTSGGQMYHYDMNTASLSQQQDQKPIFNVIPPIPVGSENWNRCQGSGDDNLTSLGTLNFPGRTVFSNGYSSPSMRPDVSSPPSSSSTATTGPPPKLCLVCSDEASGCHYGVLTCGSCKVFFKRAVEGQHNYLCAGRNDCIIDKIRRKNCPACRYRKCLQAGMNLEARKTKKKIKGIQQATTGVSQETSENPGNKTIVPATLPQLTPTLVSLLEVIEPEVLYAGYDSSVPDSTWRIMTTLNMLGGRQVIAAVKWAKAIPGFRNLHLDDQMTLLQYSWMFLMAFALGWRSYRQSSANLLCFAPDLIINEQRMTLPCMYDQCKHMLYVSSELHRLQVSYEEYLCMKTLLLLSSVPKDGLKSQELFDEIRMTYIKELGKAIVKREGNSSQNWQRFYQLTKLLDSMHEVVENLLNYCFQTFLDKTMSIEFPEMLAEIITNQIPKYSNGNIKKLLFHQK
Chain of Retinoic acid receptor alpha (Homo sapiens) (P10276 whole entry, looked up): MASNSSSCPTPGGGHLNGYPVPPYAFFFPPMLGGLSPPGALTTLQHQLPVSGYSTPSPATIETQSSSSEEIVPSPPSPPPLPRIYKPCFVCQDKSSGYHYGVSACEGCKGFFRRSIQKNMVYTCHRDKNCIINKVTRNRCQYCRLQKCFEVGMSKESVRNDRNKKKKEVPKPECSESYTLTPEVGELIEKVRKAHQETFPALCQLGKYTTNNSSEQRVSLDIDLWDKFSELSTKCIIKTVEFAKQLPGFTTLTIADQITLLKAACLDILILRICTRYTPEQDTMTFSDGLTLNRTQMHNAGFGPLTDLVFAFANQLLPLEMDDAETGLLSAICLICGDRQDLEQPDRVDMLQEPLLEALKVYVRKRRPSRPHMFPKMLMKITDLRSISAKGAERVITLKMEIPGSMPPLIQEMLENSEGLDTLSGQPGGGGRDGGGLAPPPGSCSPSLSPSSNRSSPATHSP
Chain of Peroxisome proliferator-activated receptor gamma (Homo sapiens) (P37231 whole entry, looked up): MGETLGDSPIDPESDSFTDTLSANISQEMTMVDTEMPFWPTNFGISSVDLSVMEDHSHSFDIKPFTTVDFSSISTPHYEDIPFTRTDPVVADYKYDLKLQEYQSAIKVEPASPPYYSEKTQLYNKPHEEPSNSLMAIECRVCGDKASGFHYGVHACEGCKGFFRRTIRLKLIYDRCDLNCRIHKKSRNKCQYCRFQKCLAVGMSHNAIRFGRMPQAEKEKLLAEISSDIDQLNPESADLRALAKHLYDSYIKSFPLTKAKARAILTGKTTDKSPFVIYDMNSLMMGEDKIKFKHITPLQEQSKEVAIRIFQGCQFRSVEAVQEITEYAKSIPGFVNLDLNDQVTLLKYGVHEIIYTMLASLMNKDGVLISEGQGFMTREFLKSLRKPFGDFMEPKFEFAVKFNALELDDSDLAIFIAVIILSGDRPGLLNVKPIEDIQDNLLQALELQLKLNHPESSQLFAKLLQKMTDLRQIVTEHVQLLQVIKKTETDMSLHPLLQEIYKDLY
Chain of human Thyroid Receptor Alpha (TRa), THRA (gene 7067) (P10827 whole entry, looked up): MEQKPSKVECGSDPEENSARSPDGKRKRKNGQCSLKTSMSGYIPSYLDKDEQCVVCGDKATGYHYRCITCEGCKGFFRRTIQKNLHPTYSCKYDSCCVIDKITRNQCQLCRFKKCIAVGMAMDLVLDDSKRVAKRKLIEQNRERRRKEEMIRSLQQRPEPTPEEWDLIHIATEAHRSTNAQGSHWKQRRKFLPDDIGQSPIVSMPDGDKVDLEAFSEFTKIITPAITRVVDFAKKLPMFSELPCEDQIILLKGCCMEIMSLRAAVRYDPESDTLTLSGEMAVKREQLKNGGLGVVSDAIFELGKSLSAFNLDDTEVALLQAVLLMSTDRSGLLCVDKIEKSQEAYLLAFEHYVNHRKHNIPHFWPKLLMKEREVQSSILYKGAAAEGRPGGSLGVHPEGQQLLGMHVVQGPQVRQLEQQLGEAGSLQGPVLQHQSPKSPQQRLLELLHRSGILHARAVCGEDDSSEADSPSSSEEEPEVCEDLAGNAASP
Chain of human Adenosine Transporter (Adot), SLC29A1 (gene 2030) (Q99808 whole entry, looked up): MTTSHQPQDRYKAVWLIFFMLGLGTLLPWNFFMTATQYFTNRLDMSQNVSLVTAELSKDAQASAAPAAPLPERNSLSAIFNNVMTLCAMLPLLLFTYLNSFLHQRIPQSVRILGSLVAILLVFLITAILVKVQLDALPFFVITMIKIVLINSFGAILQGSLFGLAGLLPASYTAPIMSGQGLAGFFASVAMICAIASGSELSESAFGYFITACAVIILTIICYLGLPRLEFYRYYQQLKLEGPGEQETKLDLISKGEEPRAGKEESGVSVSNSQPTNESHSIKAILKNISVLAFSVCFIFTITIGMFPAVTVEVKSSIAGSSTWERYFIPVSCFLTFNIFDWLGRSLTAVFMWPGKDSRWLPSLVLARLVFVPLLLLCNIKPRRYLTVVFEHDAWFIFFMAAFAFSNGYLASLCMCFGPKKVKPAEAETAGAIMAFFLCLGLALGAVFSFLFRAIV
Chain of rat Androgen Receptor (AR), Ar (gene 24208) (P15207 whole entry, looked up): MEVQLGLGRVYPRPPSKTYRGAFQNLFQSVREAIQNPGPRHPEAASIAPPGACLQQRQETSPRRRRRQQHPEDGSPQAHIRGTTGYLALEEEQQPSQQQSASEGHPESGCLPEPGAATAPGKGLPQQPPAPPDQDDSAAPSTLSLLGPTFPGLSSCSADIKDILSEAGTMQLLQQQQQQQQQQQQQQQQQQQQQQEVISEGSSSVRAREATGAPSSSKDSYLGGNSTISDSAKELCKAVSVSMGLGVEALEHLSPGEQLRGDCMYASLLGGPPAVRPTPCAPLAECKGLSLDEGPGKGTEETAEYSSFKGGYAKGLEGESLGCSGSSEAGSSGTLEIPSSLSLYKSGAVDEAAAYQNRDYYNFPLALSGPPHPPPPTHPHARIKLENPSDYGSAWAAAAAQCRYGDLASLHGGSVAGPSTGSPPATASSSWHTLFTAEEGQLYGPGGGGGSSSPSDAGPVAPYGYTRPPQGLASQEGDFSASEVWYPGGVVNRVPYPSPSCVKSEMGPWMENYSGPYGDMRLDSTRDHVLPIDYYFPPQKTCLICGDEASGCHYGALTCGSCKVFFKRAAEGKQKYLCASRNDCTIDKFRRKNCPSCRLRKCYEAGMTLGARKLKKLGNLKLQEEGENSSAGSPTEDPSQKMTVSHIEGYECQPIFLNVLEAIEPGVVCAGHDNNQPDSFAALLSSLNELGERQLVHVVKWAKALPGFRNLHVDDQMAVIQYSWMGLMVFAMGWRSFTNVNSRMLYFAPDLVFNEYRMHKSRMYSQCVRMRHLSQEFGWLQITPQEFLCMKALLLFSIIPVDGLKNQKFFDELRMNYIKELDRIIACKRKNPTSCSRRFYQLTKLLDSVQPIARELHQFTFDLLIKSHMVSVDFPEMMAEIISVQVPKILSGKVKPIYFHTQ

On to `CC(C)(c1ccc(O)cc1)c1ccc(O)cc1`, for which the AC50 (usually the concentration at which the activity in the assay is half-maximal) is 8.08 µM (active) and 10.9 µM (active) in assay [1]; 16.1 µM (active) [middle of 4 runs] in assay [2]; 8.43 µM (active) in [3]. Moreover, the compound was classed as inactive in assay [1], in assay [3], in [4] and in assay [5].

Consider `CC1(C)C(C=C(Cl)Cl)C1C(=O)OCc1cccc(Oc2ccccc2)c1` (stereo unspecified), for which the outcome in assay [6] and in [2] was inactive.

Take `OB(O)O`: in assay [7], the compound was classed as inactive.

Regarding `N[C@@H](Cc1cc(I)c(Oc2ccc(O)c(I)c2)c(I)c1)C(=O)O`, in assay [1], the compound was called inactive. Also, in assay [4], the half-maximal activity concentration (AC50) was 32.3 µM (active) and the compound was called inactive.

`O=C(Nc1ccc([N+](=O)[O-])cc1Cl)c1cc(Cl)ccc1O`: the compound was classed as inactive in assay [4].

For `O=C(c1ccccc1)C1CCCCC1`, the result in assay [1], in assay [2] and in assay [4] was inactive. Moreover, the concentration at half-maximal activity (AC50) in [2] was 6.52 µM (active).

With `CCC(O)=C1C(=O)CC(C(=O)O)CC1=O` (stereo unspecified), in assay [7], the call was inactive.

As for `CCCCC(CC)CN1C(=O)C2C3C=CC(C3)C2C1=O` (stereo unspecified), the AC50 in [6] was 25 µM (active). Also, in assay [4], the call was inactive.

As to `CCN(CC)C(=O)c1cccc(C)c1`, in [4], the call was inactive.

For `O=C(c1ccc(O)cc1O)c1ccc(O)cc1O`, the concentration at half-maximal activity (AC50) in [8] is 25 µM (active) and 33.4 µM (active); in assay [6] it was 9.33 µM (active) and 8.91 µM (active) and 10.9 µM (active); in [2], 7.84 µM (active) [middle of 4 runs]; in assay [4], 40.4 µM (active). Moreover, the call in assay [8] and in assay [4] was inactive.

Take `C#C[C@]1(O)CC[C@H]2[C@@H]3CCC4=CC(=O)CC[C@@H]4[C@H]3CC[C@@]21CC`: the compound was classed as inactive in [1] and in assay [4].

Consider `COc1nc(C)nc(NC(=O)NS(=O)(=O)c2ccccc2OCCCl)n1`, for which, in assay [4], the compound was classed as inactive.

Take `CC(=O)S[C@@H]1CC2=CC(=O)CC[C@]2(C)[C@H]2CC[C@@]3(C)[C@@H](CC[C@@]34CCC(=O)O4)[C@H]12`: the compound was classed as inactive in [9], in assay [1] and in assay [4]. Moreover, in assay [1], the AC50 was 25 µM (active).

As for `O=C(O)C1(C(=O)Nc2ccc(Cl)cc2Cl)CC1`, the AC50 in assay [4] is 8.65 µM (active).

For the compound `COC(=O)c1ccccc1C(=O)O`, in assay [6], the concentration at half-maximal activity (AC50) was 5.83 µM (active). The compound was classed as inactive in assay [4].

Consider `S=C(S)NCCNC(=S)S.[Mn+2].[S-]C([S-])=NCCN=C([S-])[S-].[Zn+2]`, for which the AC50 was 7.34 µM (active) in assay [9]; 5.33 µM (active) and 1.52 µM (active) in assay [1]. Also, the compound was called inactive in [3], in [7] and in assay [4].

For the compound `S=C([S-])NCCNC(=S)[S-].[Mn+2]`, the AC50 in [6] is 10.1 µM (active). Also, the compound was classed as inactive in assay [3].

In the case of `O=C(O)c1ccccc1`, the outcome in [4] was inactive.
